Data as given in PubChem BioAssay (NCI).
About 83,000 compounds went through this panel and 20% of them were active in at least one assay; those are over-represented in the sample as a whole.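 Growth was measured after 48 h exposure to one concentration of compound in 96-well plates. Values under 10 count as active.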 Unmarked numbers belong to inactive results. Activity calls are given as the source filed them.

test system: HL-60(TB) leukemia; experiment: NCI-60 one-dose screen, 48 h (100 = growth as untreated, 0 = no growth, -100 = all killed); conditions: 10 µM unless noted

**Q.** With `Clc1ccc(Nc2nccc(Nc3ccc4[nH]ncc4c3)n2)cc1` as the compound, how does the growth read?
**A.** 51.5%

**Q.** With `COc1cnc2c(c1)C(=O)c1c-2n(CCCN2CCC(O)CC2)c(=O)c2cc(Cl)ccc12` as the compound, how does the growth read?
**A.** -35.9% (active)

**Q.** For `CCOC(=O)c1csc(NC(=O)COc2cccc(/C=C3\CSc4ccccc4C3=O)c2)n1`, which growth is on record?
**A.** -77.5% (active)

**Q.** For `O=S(=O)(NCCNc1nccc(-c2c(-c3cccc(O)c3)nc3occn23)n1)c1ccccc1`, which growth is on record?
**A.** 55.3%

**Q.** `Cc1ccc(S(=O)(=O)NC(=O)NCCSSCCNC(=O)NS(=O)(=O)c2ccc(C)cc2)cc1` was tested. Which growth did it give?
**A.** 102%

**Q.** For `O=C(OCc1ccccc1)n1nnc2ccccc21`, which growth is on record?
**A.** 111%

**Q.** Which growth does the source give for `Cc1nc2sc(C(=O)Nc3ccc(Cl)cc3)c(N)c2cc1C(O)c1ccccc1` (centres undefined) here?
**A.** 2.56% (active)

**Q.** `O=C1C=CC2(O)OC/C(=C\c3ccccc3)C(O)=C2C1=O` (centres undefined) was tested. Which growth did it give?
**A.** 4.63% (active)

**Q.** `Clc1ccc2c(NCCNc3nc(N4CCCC4)nc4ccccc34)ccnc2c1` was tested. Which growth did it give?
**A.** -70% (active)

**Q.** Which growth does the source give for `CC(=O)N1N=C(c2ccc(Cl)cc2)CC1c1c(C)nn(-c2ccccc2)c1N(C)Cc1ccccc1` (centres undefined) here?
**A.** 82.4%

**Q.** Which growth does the source give for `O=[N+]([O-])c1ccc(N=Nc2ccccc2)cc1` here?
**A.** 67.1%

**Q.** `O=[N+]([O-])c1cccc(N=Cc2ccccc2)c1` was tested. Which growth did it give?
**A.** 106%

**Q.** How did the growth turn out when `CC[C@H](C)[C@@H](C(=O)OC)n1cc(CNC(=O)[C@@H](Cc2ccccc2)NC(=O)OCc2ccccc2)nn1` was run?
**A.** 104%

**Q.** `COc1ccc(-c2cc(=O)[nH]c3c(OC)c4ccccc4c(OC)c23)cc1` was tested. Which growth did it give?
**A.** -19.8% (active)

**Q.** `O=C1Nc2ccccc2/C1=C/c1cn(CC(O)Cn2cc(/C=C3\C(=O)Nc4ccccc43)c3ccccc32)c2ccccc12` (centres undefined) was tested. Which growth did it give?
**A.** -10.2% (active)

**Q.** Which growth does the source give for `O=C(Nc1ncc(Cc2ccc(Cl)cc2)s1)c1ccc2c(c1)OCCO2` here?
**A.** -49.3% (active)

**Q.** Which growth does the source give for `Cn1nc(C(F)(F)F)c(-c2ccc(Cl)c(C(F)(F)F)c2)c1-c1ccc(OCc2ccc(Cl)cc2)cc1O` here?
**A.** 9.3% (active)

**Q.** `CC(C)=CCC[C@](C)(O)C1CC[C@]2(C)[C@@H]1CC[C@@H]1[C@@]3(C)CC/C(=N\OCCC#N)C(C)(C)[C@@H]3CC[C@]12C` (some centres undefined) was tested. Which growth did it give?
**A.** 69.3%

**Q.** How did the growth turn out when `COc1cc2cc(Oc3ccc(NC(=O)Nc4ccc(F)c(C(F)(F)F)c4)cc3)c(C)nc2cc1OCCN1CCCCC1` was run?
**A.** -24.5% (active)

**Q.** How did the growth turn out when `C=CCNC(=O)/C(=C/c1cccc([N+](=O)[O-])c1)NC(=O)c1ccccc1` was run?
**A.** 137%

**Q.** `CC1(C)CC[C@]23CC[C@]4(C)[C@H](CC[C@@H]5[C@@]6(C)C/C(=C/O)C(=O)C(C)(C)[C@@H]6CC[C@]54C)[C@H]2[C@H]1OC3` was tested. Which growth did it give?
**A.** 102%

**Q.** With `CC(Oc1ccc(Cl)cc1)c1ccccc1` (centres undefined) as the compound, how does the growth read?
**A.** 93.6%

**Q.** `Cc1ccc(Cl)cc1NC(=O)c1cc2ccccc2cc1O` was tested. Which growth did it give?
**A.** -49.5% (active)

**Q.** `Fc1ccc(C2CC(c3cccc(Nc4ccncc4)c3)=NN2c2cc(Cl)cc(Cl)c2)cc1` (centres undefined) was tested. Which growth did it give?
**A.** -13.2% (active)

**Q.** For `CC1(C)N=C(N)N=C(N)N1c1cccc(OCCOc2cccc([N+](=O)[O-])c2)c1`, which growth is on record?
**A.** 17.6%

**Q.** Which growth does the source give for `COc1cc(-c2nn3c(/C=C4/C(=O)Nc5ccccc54)c(-c4ccc(C)cc4)nc3s2)cc(OC)c1OC` here?
**A.** 34.8%

**Q.** Which growth does the source give for `O=c1[nH]c(N2CCC(Cc3ccccc3)CC2)nc2sc3c(c12)CCCC3` here?
**A.** 95.7%

**Q.** Which growth does the source give for `N=C(N)c1ccc(-c2ccc(-c3ccc(F)cc3)s2)s1` here?
**A.** -57.6% (active)

**Q.** Which growth does the source give for `CN1CCN(Cc2ccc(NC(=O)c3cccc(C#Cc4cnc(N)c5ncccc45)c3F)cc2C(F)(F)F)CC1` here?
**A.** 12%
